According to PubChem BioAssay AID1159580 (chemical genetic matrix, 2015):
Values joined by “and” are separate entries in the source; they are usually repeats but may differ in a detail not shown here. Equal entries are not always repeated. The campaign covered roughly 5,500 compounds. About 2,000 (36%) were called active. Another 18% or so got no clear call; they are omitted. Cut-off read from the data, not from the text of the source: active = normalized growth mostly below about 0.91 (no sharp cut-off); inconclusive = no clear call, values can overlap the other calls; inactive = mostly above about 0.92. The list shows a part of the results.

Assay: chemical genetic growth profiling, strain panel (AID 1159580);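 note: tested at 20 µM; growth read once vehicle control cultures reached saturation at 30 °C; 1 = growth at the plate median or of vehicle wells; lower values mean less growth of the strain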
Conditions: growth OD

Measured: normalized growth

CN(C)c1nc(N(C)C)nc(N(C)C)n1
inactive: S. cerevisiae deletion strains, locus YKL009W, strain mrt4, active compounds read low 1 | S. cerevisiae deletion strains, locus YKL068W, active compounds read low 1.01 | S. cerevisiae deletion strains, locus YKL085W, strain MDH1 (second series), active compounds read low 1.01 | S. cerevisiae deletion strains, locus YKL085W, strain MDH1, active compounds read low 1.01 | S. cerevisiae deletion strains, locus YKL160W, strain elf1, active compounds read low 0.985 | S. cerevisiae deletion strains, locus YKL190W, strain CNB1, active compounds read low 1.01 | S. cerevisiae deletion strains, locus YKR001C, strain vps1, active compounds read low 1.01 | S. cerevisiae deletion strains, locus YKR026C, strain gcn3, active compounds read low 0.978 | S. cerevisiae deletion strains, locus YKR091W, strain srl3, active compounds read low 0.962 | S. cerevisiae deletion strains, locus YLL001W, strain dnm1, active compounds read low 0.969 | S. cerevisiae deletion strains, locus YLL026W, active compounds read low 0.977 | S. cerevisiae deletion strains, locus YLL041C, strain sdh2, active compounds read low 0.983 | S. cerevisiae deletion strains, locus YLR027C, strain aat2, active compounds read low 0.969 | S. cerevisiae deletion strains, locus YLR039C, strain RIC1, active compounds read low 0.964 | S. cerevisiae deletion strains, locus YLR058C, strain SHM2, active compounds read low 1.01 | S. cerevisiae deletion strains, locus YLR102C, strain apc9, active compounds read low 1.01 | S. cerevisiae deletion strains, locus YLR113W, strain HOG1, active compounds read low 0.948 | S. cerevisiae deletion strains, locus YLR221C, strain rsa3, active compounds read low 0.945 | S. cerevisiae deletion strains, locus YLR258W, strain gsy2, active compounds read low 0.987 | S. cerevisiae deletion strains, locus YLR262C, strain YPT6 (second series), active compounds read low 0.932 | S. cerevisiae deletion strains, locus YLR262C, strain YPT6, active compounds read low 0.986 | S. cerevisiae deletion strains, locus YLR268W, strain sec22, active compounds read low 1.02 | S. cerevisiae deletion strains, locus YLR320W, strain mms22, active compounds read low 0.949 | S. cerevisiae deletion strains, locus YLR330W, strain CHS5, active compounds read low 1.01 | S. cerevisiae deletion strains, locus YLR342W, strain FKS1 (second series), active compounds read low 1 | S. cerevisiae deletion strains, locus YLR342W, strain FKS1, active compounds read low 0.968 | S. cerevisiae deletion strains, locus YLR357W, strain rsc2, active compounds read low 0.978 | S. cerevisiae deletion strains, locus YLR370C, strain arc18, active compounds read low 0.964 | S. cerevisiae deletion strains, locus YLR371W, strain rom2, active compounds read low 1.01 | S. cerevisiae deletion strains, locus YLR384C, strain iki3, active compounds read low 0.951 | S. cerevisiae deletion strains, locus YLR418C, strain cdc73, active compounds read low 1.05 | S. cerevisiae deletion strains, locus YML016C, strain PPZ1, active compounds read low 1.01 | S. cerevisiae deletion strains, locus YML032C, strain rad52, active compounds read low 1.02 | S. cerevisiae deletion strains, locus YML120C, strain ndi1, active compounds read low 0.952 | S. cerevisiae deletion strains, locus YML124C, strain tub3, active compounds read low 1.02 | S. cerevisiae deletion strains, locus YMR058W, strain fet3, active compounds read low 0.969 | S. cerevisiae deletion strains, locus YMR078C, strain ctf18, active compounds read low 1.02 | S. cerevisiae deletion strains, locus YMR125W, strain sto1, active compounds read low 0.97 | S. cerevisiae deletion strains, locus YMR129W, active compounds read low 0.992 | S. cerevisiae deletion strains, locus YMR205C, strain PFK2, active compounds read low 0.945 | S. cerevisiae deletion strains, locus YMR223W, strain ubp8, active compounds read low 1.02 | S. cerevisiae deletion strains, locus YMR231W, strain pep5, active compounds read low 0.979 | S. cerevisiae deletion strains, locus YMR263W, strain SAP30, active compounds read low 1.01 | S. cerevisiae deletion strains, locus YMR307W, strain GAS1, active compounds read low 1.03 and 1.01 | S. cerevisiae deletion strains, locus YNL067W, strain RPL9B, active compounds read low 1 | S. cerevisiae deletion strains, locus YNL071W, strain lat1, active compounds read low 0.982 | S. cerevisiae deletion strains, locus YNL128W, strain TEP1, active compounds read low 1.02 | S. cerevisiae deletion strains, locus YNL153C, strain GIM3, active compounds read low 0.995 | S. cerevisiae deletion strains, locus YNL175C, strain NOP13, active compounds read low 0.992 | S. cerevisiae deletion strains, locus YNL183C, strain NPR1, active compounds read low 0.92 | S. cerevisiae deletion strains, locus YNL197C, strain WHI3, active compounds read low 0.997 | S. cerevisiae deletion strains, locus YNL209W, strain ssb2, active compounds read low 0.978 | S. cerevisiae deletion strains, locus YNL224C, strain SQS1, active compounds read low 0.993 | S. cerevisiae deletion strains, locus YNL233W, strain BNI4, active compounds read low 1 | S. cerevisiae deletion strains, locus YNL248C, strain rpa49, active compounds read low 0.959 | S. cerevisiae deletion strains, locus YNL250W, strain rad50, active compounds read low 1.04 | S. cerevisiae deletion strains, locus YNL271C, strain bni1, active compounds read low 1.02 | S. cerevisiae deletion strains, locus YNL298W, strain CLA4, active compounds read low 1.02 | S. cerevisiae deletion strains, locus YNL307C, strain MCK1, active compounds read low 1.02 | S. cerevisiae deletion strains, locus YNL322C, strain KRE1 (second series), active compounds read low 0.954 | S. cerevisiae deletion strains, locus YNL322C, strain KRE1, active compounds read low 0.996 | S. cerevisiae deletion strains, locus YNR049C, strain mso1, active compounds read low 0.96 | S. cerevisiae deletion strains, locus YNR052C, strain pop2, active compounds read low 1.02 | S. cerevisiae deletion strains, locus YOL006C, strain TOP1, active compounds read low 1 | S. cerevisiae deletion strains, locus YOL012C, strain htz1 0.788 | S. cerevisiae deletion strains, locus YOL147C, strain pex11, active compounds read low 1.02 | S. cerevisiae deletion strains, locus YOR001W, strain rrp6, active compounds read low 0.987 | S. cerevisiae deletion strains, locus YOR061W, strain CKA2, active compounds read low 1.01 | S. cerevisiae deletion strains, locus YOR069W, strain VPS5, active compounds read low 1 | S. cerevisiae deletion strains, locus YOR070C, strain gyp1, active compounds read low 0.984 | S. cerevisiae deletion strains, locus YOR080W, strain dia2, active compounds read low 0.974 | S. cerevisiae deletion strains, locus YOR083W, strain WHI5 (second series), active compounds read low 1.03 | S. cerevisiae deletion strains, locus YOR083W, strain WHI5, active compounds read low 0.956 | S. cerevisiae deletion strains, locus YOR106W, strain vam3, active compounds read low 0.928 | S. cerevisiae deletion strains, locus YOR136W, strain idh2, active compounds read low 1.02 | S. cerevisiae deletion strains, locus YOR144C, strain elg1, active compounds read low 1.01 | S. cerevisiae deletion strains, locus YOR184W, strain ser1, active compounds read low 1.02 | S. cerevisiae deletion strains, locus YOR231W, strain MKK1, active compounds read low 0.962 | S. cerevisiae deletion strains, locus YOR265W, strain rbl2, active compounds read low 0.971 | S. cerevisiae deletion strains, locus YOR270C, strain vph1, active compounds read low 0.953 | S. cerevisiae deletion strains, locus YOR290C, strain snf2, active compounds read low 0.919 | S. cerevisiae deletion strains, locus YOR316C, strain cot1, active compounds read low 1.02 | S. cerevisiae deletion strains, locus YPL051W, strain arl3, active compounds read low 0.979 | S. cerevisiae deletion strains, locus YPL055C, strain LGE1, active compounds read low 1.01 | S. cerevisiae deletion strains, locus YPL078C, strain atp4, active compounds read low 0.975 | S. cerevisiae deletion strains, locus YPL106C, strain sse1, active compounds read low 0.951 | S. cerevisiae deletion strains, locus YPL240C, strain hsp82, active compounds read low 0.974 | S. cerevisiae deletion strains, locus YPL256C, strain CLN2, active compounds read low 0.975 | S. cerevisiae deletion strains, locus YPR119W, strain clb2, active compounds read low 1.01 | S. cerevisiae deletion strains, locus YPR141C, strain kar3, active compounds read low 1.02 | S. cerevisiae deletion strains, locus YPR163C, strain tif3, active compounds read low 1.02 | S. cerevisiae deletion strains, locus YPR167C, strain met16, active compounds read low 1.01 | S. cerevisiae deletion strains, strain wtn01, active compounds read low 1.02 | S. cerevisiae strains, strain wild type, active compounds read low 1.01
